According to PubChem BioAssay (Tox21):
Inconclusive results are not listed. Entries that show only a call come without a potency. The source made the active and inactive calls. Calls follow the shape of the dose curve; as a rule, active = well fitted cell-killing curve with a large enough effect in the repeat runs; inconclusive = weak or mixed curves, or effect the other way; inactive = flat fitted curve, though single readings scatter.

Tests used:
[1] = cAMP Responsive Elements (CRE) small molecule antagonists, cell-based qHTS assay: qHTS cell viability counter screen (AID 2060913); also: nearly all actives have a fitted effect of over 40% in size
Summary of the method: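 HEK293T CRE-bla, 2,000 cells/well, 18 h preincubation; cpd in DMSO + NKH477 0.25 uM final, 3 h 37 C/5% CO2; LiveBLAzer 2 h RT, then CellTiter-Glo 30 min RT, luminescence.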

[2] = cAMP Responsive Elements (CRE) small molecule agonists, cell-based qHTS assay: qHTS cell viability counter screen (AID 2060914);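 also: viability read after 3 h of compound exposure; nearly all actives have a fitted effect of over 50% in size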
Summary of the method: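 HEK 293T CRE-bla; DMEM + 10% dialyzed FBS, 25 mM HEPES; 18 h pre-incubation; compound 3 h, 37 °C/5% CO2; CellTiter-Glo added after reporter read; luminescence after 30 min RT.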

SMILES | Potency [1] | Potency [2]
CC(Cl)(Cl)C(=O)O | inactive | inactive
Nc1nc(=S)[nH][nH]1 | inactive | inactive
NCC(O)c1ccc(O)cc1 (centres undefined) | inactive | inactive
OCCCl | inactive | inactive
CCOP(=S)(OCC)SCn1nnc2ccccc2c1=O | inactive | inactive
Cc1ccc2cc(C)ccc2c1 | inactive | inactive
N#Cc1c2ccccc2cc2ccccc12 | inactive | inactive
O=C/C=C/c1ccccc1 | inactive | inactive
CCOC(=O)N(C)C(=O)CSP(=S)(OCC)OCC | inactive | inactive
O=S(=O)(c1ccc(Cl)cc1)c1cc(Cl)c(Cl)cc1Cl | inactive | inactive
O=c1[nH]c2ccccc2o1 | inactive | inactive
C[N+]1(CCF)[C@@H]2CC[C@H]1CC(OC(=O)C(O)(c1ccccc1)c1ccccc1)C2 (some centres undefined) | inactive | inactive
CS/C(C)=N/OC(=O)N(C)SN(C)C(=O)O/N=C(\C)SC | inactive | inactive
O=C(CCl)c1ccc(Cl)cc1Cl | inactive | inactive
O=[N+]([O-])c1ccc(CBr)cc1 | inactive | inactive
CCOC(=O)C(c1c(O)c2ccccc2oc1=O)c1c(O)c2ccccc2oc1=O | inactive | inactive
CCN(CC)C(C)C(=O)c1ccccc1 (centres undefined) | inactive | inactive
C=CCc1ccc(OC)cc1 | inactive | inactive
CC1Sc2c(C(=O)O)c(=O)c3cc(F)c(N4CCNCC4)cc3n21 (centres undefined) | inactive | inactive
CCOc1nc(C(Cl)(Cl)Cl)ns1 | inactive | inactive
CC(Oc1cc(Cl)c(Cl)cc1Cl)C(=O)O (centres undefined) | inactive | inactive

SMILES | Potency [1] | Potency [2]
CCNc1nc(NC(C)C(C)C)nc(SC)n1 (centres undefined) | inactive | inactive
[Cl-].[Cl-].[Cl-].[Fe+3] | inactive | inactive
CCC(Cl)CCl (centres undefined) | inactive | inactive
Cc1ncc2n1-c1ccc(Cl)cc1C(c1ccccc1F)=NC2 | inactive | inactive
CCn1cc[n+](C)c1 (tested in a mixture with another compound) | inactive | inactive
CC(C)C(=O)Cl | inactive | inactive
N#CCCCl | inactive | inactive
OCCN(CCO)CCO | inactive | inactive
CCCCCCCCCl | inactive | inactive
COc1ncc(F)c2nc(S(=O)(=O)Nc3c(F)cccc3F)nn12 | inactive | inactive
Nc1ccc(Cl)cc1N | inactive | inactive
C1CCNCC1 | inactive | inactive
ClCc1ccccc1Cl | inactive | inactive
CNC(=O)O/N=C(/CSC)C(C)(C)C | inactive | inactive
CC(C)(O)C#N | inactive | inactive
C=C(C)[C@@H]1CC=C(C=O)CC1 | inactive | inactive
O=C(O)C1C2CCC(O2)C1C(=O)O (centres undefined) | inactive | inactive
O=[N+]([O-])c1ccc(Nc2ccccc2)cc1 | inactive | inactive
CCCCOC(C)=O | inactive | inactive
CCOP(=S)(OCC)Oc1cnc2ccccc2n1 | inactive | inactive
COC(=O)NS(=O)(=O)c1ccc(N)cc1 | inactive | inactive

SMILES | Potency [1] | Potency [2]
ClC(Cl)C(Cl)Cl | inactive | inactive
O=P1(N(CCCl)CCCl)NCCCO1 (centres undefined) | inactive | inactive
COc1ccc(-c2ccccc2)cc1NNC(=O)OC(C)C | inactive | inactive
CC(C)(O)C(Cl)(Cl)Cl | inactive | inactive
C/C(=N\NC(=O)Nc1cc(F)cc(F)c1)c1ncccc1C(=O)O | inactive | inactive
Cc1ccccc1CCl | inactive | inactive
CC1OC(C)OC(C)O1 (centres undefined) | inactive | inactive
CCCCCCOC(=O)c1ccccc1C(=O)OCCCCCC | inactive | inactive
C=CC(Cl)CCl (centres undefined) | inactive | inactive
O=C(Cc1ccccc1)OCc1ccccc1 | inactive | inactive
CC1CCCCC1NC(=O)Nc1ccccc1 (centres undefined) | inactive | inactive
CC(C)=CC1C(C(=O)OCc2cccc(Oc3ccccc3)c2)C1(C)C (centres undefined) | inactive | inactive
CC1C=[C-]C=C1.[C-]#[O+].[C-]#[O+].[C-]#[O+].[Mn] | inactive | inactive
COC(=O)C(Cl)C(=O)OC | inactive | inactive
CCOP(=S)(OCC)O/N=C(\C#N)c1ccccc1 | inactive | inactive
c1ccc2c(c1)OCC(C1=NCCN1)O2 (centres undefined) | inactive | inactive
CCNCC | inactive | inactive
O=C(O)C(Br)(Br)Br | inactive | inactive
Cc1ccc(-c2nc3ccc(C)cn3c2CC(=O)N(C)C)cc1 | inactive | inactive
O=C(CCCN1CCC2(CC1)C(=O)NCN2c1ccccc1)c1ccc(F)cc1 | inactive | inactive
